About 13,000 (3.2%) of roughly 400,000 compounds were called active. Where a call stands in place of a potency, no number is given. Another 18% or so got no clear call; they are omitted. The call rests on the fitted dose curve; in most records, active means well fitted cell-killing curve with a large enough effect; inconclusive means small, poorly fitted or top-dose-only effect, or effect the other way; inactive means flat fitted curve, though single readings scatter. Many of the other results were omitted from the sample, so actives are more common in it than they were.
assay: qHTS assay for MDR1-selective chemotherapeutics: Primary screen using the drug-selected MDR subline cells KB-V1; conditions: KB-V1 MDR cells viability, CellTiter-Glo, 72 h; series mostly up to 46.1 µM; further: nearly all actives have a fitted effect of over 60% in size
In short: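 Compound-treated KB-V1 multidrug-resistant cells, 72 h, 37 degrees C; viability by CellTiter-Glo. Fitted qHTS curves give the values.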
Potency means the concentration at half of the fitted maximal effect.

| Structure (SMILES) | Potency |
| --- | --- |
| CSc1ncnc2c1ncn2CCCNCc1cccs1 | inactive |
| C/C=C/C(=O)Nc1ccc(N2CCN(c3ccc(C(F)(F)F)cn3)CC2)nc1 | inactive |
| Cc1ccc(S(=O)(=O)N2CCN(c3ncnc4ccccc34)CC2)cc1 | inactive |
| CCN(CC)S(=O)(=O)c1cccc(NC(=O)c2ccc(S(=O)(=O)N3CCCC3)cc2)c1 | inactive |
| Cn1c(SCC(=O)OC2CCCCC2)nnc1-c1ccc(S(=O)(=O)N2CCCC2)cc1 | inactive |
| CN(C)c1nc(-c2cccnc2)nc(-c2ccc(Cl)cc2)c1C#N | inactive |
| CCc1ccc(Sc2cc(C(=O)NCCCOC(C)C)c3ccccc3n2)cc1 | inactive |
| CCCCc1ccc(S(=O)(=O)NC(=O)C2(C)CCN2C(=O)c2c(C)noc2C)cc1 (stereo not drawn) | inactive |
| CC(Oc1ccc(Br)cc1)C(=O)NC1CCCCCC1 (stereo not drawn) | inactive |
| COc1cccc(CNC(=O)CN2C(=O)CCc3cc(S(=O)(=O)N4CCOCC4)ccc32)c1 | inactive |
| COc1ccccc1OCC(=O)Nc1ccccc1C(=O)NC1CC1 | inactive |
| CN(Cc1cncn1C)c1ncnc2ccc(-c3ccc4c(c3)OCO4)cc12 | inactive |
| O=S(=O)(/N=C(/Nc1ccccn1)c1ccccc1)c1ccc(Cl)cc1 | 14.6 µM (active) |
| CC(C)COP(=O)(c1ccc(N(C)C)cc1)C(Nc1ccccc1)c1cccnc1 (stereo not drawn) | 23.1 µM (active) |
| CCCSc1nc(NCc2ccco2)c2c3c(sc2n1)COC(C)(CC)C3 (stereo not drawn) | 16.4 µM (active) |
| Cn1cc(S(=O)(=O)N2CCCCCC2)cc1C(=O)N1CCN(c2ccc(F)cc2)CC1 | inactive |
| O=C(CNCc1cccs1)Nc1cc(S(=O)(=O)N2CCCC2)ccc1Cl | inactive |
| CC1(C(=O)NCc2ccccc2)CN(S(C)(=O)=O)CC(=O)N1CC(F)(F)F (stereo not drawn) | inactive |
| COc1ccccc1CC(=O)Nc1ccc(F)cc1F | inactive |
| CC(=O)NC1=NN(C(C)=O)C(C)(c2ccc(C)cc2)S1 (stereo not drawn) | inactive |
| COC(=O)c1ccc2nc(-c3ccccc3)c(Cc3ccc(OC)cc3C)n2c1 | 23.1 µM (active) |
| Cc1ccc(NC(=O)Cn2sc3ccccc3c2=O)cc1 | inactive |
| Cc1cc(C)cc(NC(=O)CSCc2cnn(-c3ccccc3)c2-n2cccc2)c1 | 18.4 µM (active) |
| Cc1cc(-c2n[nH]c(=S)n2/N=C/C(Br)=C/c2ccccc2)n[nH]1 | 10.3 µM (active) |
| CCc1ccccc1NC(=O)/C(=C/c1ccccc1)c1ccccc1 | inactive |
| CN(C)c1ccnc2sc(C(=O)c3ccccc3)c(N)c12 | inactive |
| COc1ccccc1C(=O)NC(=S)Nc1ccc(N2CCOCC2)cc1 | inactive |
| COc1ccc(C)cc1NC(=O)COCc1cc(-c2cccs2)on1 | inactive |

From PubChem BioAssay AID1347076 (National Center for Advancing Translational Sciences (NCATS), 2019)
